# Measurements from PubChem BioAssay (NCI).
# Compounds without any hit were thinned out: in the full panel of roughly 79,000, 15% have a hit. A number with no mark means an inactive call. Active and inactive are the calls of the source. Rule as the data show it: active = growth inhibition above about 70%; inactive = the rest.
# Legend:
# [1] = NCI Yeast Anticancer Drug Screen. Data for the rad52 strain (AID 147);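 also: 0% = growth of vehicle-treated control cultures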; details: S. cerevisiae rad52 mutant growth inhibition, hits give high values
# Summary of the method: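 Growth of repair-deficient yeast cells was compared between compound-treated and vehicle-treated cultures to give percent inhibition.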
# [2] = NCI Yeast Anticancer Drug Screen. Data for the wt1 strain (AID 149);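 also: 0% = growth of vehicle-treated wt1 cultures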; details: S. cerevisiae wt1 strain (SPY 50644) growth inhibition, hits give high values
# Summary of the method: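 Vehicle-normalised growth inhibition; strain wt1; compound exposure.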
# [3] = NCI Yeast Anticancer Drug Screen. Data for the rad50EPP+ strain (AID 151);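 also: 0% = growth of vehicle-treated control cultures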; details: S. cerevisiae rad50 mutant strain, hits give high values
# Summary of the method: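 Measured: growth inhibition of rad50EPP+ yeast. Reference: vehicle-treated controls. Screen uses strains with defined genetic alterations in DNA damage repair or cell cycle control.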
# [4] = NCI Yeast Anticancer Drug Screen. Data for the mgt1 strain (AID 153); details: S. cerevisiae mgt1 mutant growth inhibition, hits give high values
# Summary of the method: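 Compounds were applied to mgt1 mutant yeast, and growth was then compared against vehicle-treated control cultures to give percent inhibition.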
# [5] = NCI Yeast Anticancer Drug Screen. Data for the rad50 strain (AID 155);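 also: 0% = growth of vehicle-only cultures of the same strain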; details: S. cerevisiae rad50 strain growth inhibition, hits give high values
# Summary of the method: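 A DNA repair-deficient yeast mutant serves as the test organism; compound-induced growth inhibition is calculated against vehicle-treated cells.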
# [6] = NCI Yeast Anticancer Drug Screen. Data for the mec2-1 strain (AID 157); details: S. cerevisiae mec2-1 strain, hits give high values
# Summary of the method: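 Compounds were applied to mec2-1 yeast cells. Their growth was then compared with that of vehicle-treated cultures to give growth inhibition.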
# [7] = NCI Yeast Anticancer Drug Screen. Data for the rad14 strain (AID 159);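 also: 0% = growth of vehicle-treated control cultures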; details: S. cerevisiae rad14 strain growth inhibition, hits give high values
# Summary of the method: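 Vehicle-treated cultures served as the baseline for growth inhibition of a DNA repair-mutant yeast strain exposed to each compound.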
# [8] = NCI Yeast Anticancer Drug Screen. Data for the sgs1 mgt1 strain (AID 161);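 also: 0% = growth of cultures given vehicle only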; details: S. cerevisiae sgs1 mgt1 strain, hits give high values
# Summary of the method: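 Compounds are added to genetically altered yeast, and growth is compared with cultures given vehicle alone to give percent inhibition.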
# [9] = NCI Yeast Anticancer Drug Screen. Data for the CLN2oe strain (AID 163);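 also: 0% = growth of vehicle-only control cultures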; details: S. cerevisiae CLN2oe strain, hits give high values
# Summary of the method: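 Cells of an engineered yeast line with disturbed cell-cycle regulation are treated with compound. Inhibition of growth is then calculated relative to the vehicle-treated reference.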
# [10] = NCI Yeast Anticancer Drug Screen. Data for the cln2 rad14 strain (AID 165);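 also: 0% = growth equal to vehicle treated cultures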; details: S. cerevisiae cln2 rad14 strain, hits give high values
# Summary of the method: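 Strain: cln2 rad14 yeast, altered in cell cycle control and DNA damage repair. Read-out: growth inhibition vs vehicle.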
# [11] = NCI Yeast Anticancer Drug Screen. Data for the wt2 strain (AID 169);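 also: 0% = growth of vehicle-treated yeast cultures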; details: S. cerevisiae wt2 strain growth inhibition, hits give high values
# Summary of the method: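 Growth of compound-treated yeast is measured and expressed as inhibition relative to vehicle-only controls.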
# [12] = NCI Yeast Anticancer Drug Screen. Data for the mlh1 strain (AID 171);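 also: 0% = growth of vehicle-treated control cultures of the same strain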; details: S. cerevisiae mlh1 strain growth inhibition, hits give high values
# Summary of the method: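 Test agents were incubated with yeast bearing a defined DNA damage repair or cell cycle control alteration; values are growth inhibition normalised to vehicle-treated cultures.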
# [13] = NCI Yeast Anticancer Drug Screen. Data for the sgs1 strain (AID 173);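 also: 0% = growth of vehicle-only control cultures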; details: S. cerevisiae sgs1 mutant, hits give high values
# Summary of the method: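 Strain with an altered DNA repair or cell cycle pathway exposed to compound. Growth then measured. Value = inhibition versus vehicle control.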
# [14] = NCI Yeast Anticancer Drug Screen. Data for the mlh1 rad18 strain (AID 175); details: S. cerevisiae mlh1 rad18 strain growth inhibition, hits give high values
# Summary of the method: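 A repair-deficient yeast strain is exposed to test compound, and growth is scored relative to vehicle-treated controls.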
# [15] = NCI Yeast Anticancer Drug Screen. Data for the rad18 strain (AID 177); details: S. cerevisiae rad18 mutant growth inhibition, hits give high values
# Summary of the method: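 DNA-repair-defective yeast; compound treatment; growth inhibition scored against vehicle.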
# [16] = NCI Yeast Anticancer Drug Screen. Data for the bub3 strain (AID 167); details: S. cerevisiae bub3 mutant strain, hits give high values
# Summary of the method: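 Inhibition values come from growth of compound-treated mutant yeast normalised to vehicle-treated controls.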
# [17] = at 5.0 µM (retest, dose inferred, filed as 0.5)
# [18] = at 50.0 µM (retest, dose inferred, filed as 5.0)
smiles,measurement,setting,value
CC1(C)C(=O)OC(n2cc(F)c(=O)[nH]c2=O)C1=O (stereo not drawn),growth inhibition,[1]; at 1.2 µM,-32%
same,growth inhibition,[1]; at 3.7 µM,-22%
same,growth inhibition,[1]; at 11.0 µM,-27%
same,growth inhibition,[1]; at 33.0 µM,-8%
same,growth inhibition,[1]; at 100.0 µM,26%
same,growth inhibition,[2]; at 1.2 µM,-39%
same,growth inhibition,[2]; at 3.7 µM,-43%
same,growth inhibition,[2]; at 11.0 µM,-18%
same,growth inhibition,[2]; at 33.0 µM,-36%
same,growth inhibition,[2]; at 100.0 µM,1%
same,growth inhibition,[3]; at 1.2 µM,-30%
same,growth inhibition,[3]; at 3.7 µM,-29%
same,growth inhibition,[3]; at 11.0 µM,-7%
same,growth inhibition,[3]; at 33.0 µM,21%
same,growth inhibition,[3]; at 100.0 µM,56%
same,growth inhibition,[4]; at 1.2 µM,19%
same,growth inhibition,[4]; at 3.7 µM,32%
same,growth inhibition,[4]; at 11.0 µM,34%
same,growth inhibition,[4]; at 33.0 µM,49%
same,growth inhibition,[4]; at 100.0 µM,67%
same,growth inhibition,[5]; at 1.2 µM,-11%
same,growth inhibition,[5]; at 3.7 µM,-10%
same,growth inhibition,[5]; [17],25%
same,growth inhibition,[5]; at 11.0 µM,3%
same,growth inhibition,[5]; at 33.0 µM,17%
same,growth inhibition,[5]; [18],74% (active)
same,growth inhibition,[5]; at 50.0 µM,6.6%
same,growth inhibition,[5]; at 100.0 µM,37%
same,growth inhibition,[6]; at 1.2 µM,-31%
same,growth inhibition,[6]; at 3.7 µM,-5%
same,growth inhibition,[6]; [17],1%
same,growth inhibition,[6]; at 11.0 µM,-11%
same,growth inhibition,[6]; at 33.0 µM,9%
same,growth inhibition,[6]; [18],34%
same,growth inhibition,[6]; at 50.0 µM,2.95%
same,growth inhibition,[6]; at 100.0 µM,60%
same,growth inhibition,[7]; at 1.2 µM,-36%
same,growth inhibition,[7]; at 3.7 µM,-37%
same,growth inhibition,[7]; at 11.0 µM,-18%
same,growth inhibition,[7]; at 33.0 µM,-15%
same,growth inhibition,[7]; at 100.0 µM,-8%
same,growth inhibition,[8]; [17],36%
same,growth inhibition,[8]; [18],80% (active)
same,growth inhibition,[8]; at 50.0 µM,30%
same,growth inhibition,[9]; at 1.2 µM,12%
same,growth inhibition,[9]; at 3.7 µM,13%
same,growth inhibition,[9]; at 11.0 µM,-1%
same,growth inhibition,[9]; at 33.0 µM,30%
same,growth inhibition,[9]; at 100.0 µM,-1%
same,growth inhibition,[10]; [17],27%
same,growth inhibition,[10]; [18],45%
same,growth inhibition,[10]; at 50.0 µM,56.8%
same,growth inhibition,[11]; at 1.2 µM,5%
same,growth inhibition,[11]; at 3.7 µM,20%
same,growth inhibition,[11]; at 11.0 µM,17%
same,growth inhibition,[11]; at 33.0 µM,43%
same,growth inhibition,[11]; at 100.0 µM,51%
same,growth inhibition,[12]; at 1.2 µM,-14%
same,growth inhibition,[12]; at 3.7 µM,-15%
same,growth inhibition,[12]; at 11.0 µM,-2%
same,growth inhibition,[12]; at 33.0 µM,19%
same,growth inhibition,[12]; at 100.0 µM,49%
same,growth inhibition,[13]; at 1.2 µM,-17%
same,growth inhibition,[13]; at 3.7 µM,-13%
same,growth inhibition,[13]; at 11.0 µM,-2%
same,growth inhibition,[13]; at 33.0 µM,45%
same,growth inhibition,[13]; at 100.0 µM,67%
same,growth inhibition,[14]; [17],13%
same,growth inhibition,[14]; [18],48%
same,growth inhibition,[14]; at 50.0 µM,15.7%
same,growth inhibition,[15]; at 1.2 µM,4%
same,growth inhibition,[15]; at 3.7 µM,8%
same,growth inhibition,[15]; at 11.0 µM,8%
same,growth inhibition,[15]; at 33.0 µM,21%
same,growth inhibition,[15]; at 100.0 µM,28%
CC1C(NNc2ccccc2)Oc2cc3c(cc2C1c1ccccc1O)OCO3 (stereo not drawn),growth inhibition,[1]; at 1.2 µM,67%
same,growth inhibition,[1]; at 3.7 µM,99% (active)
same,growth inhibition,[1]; at 11.0 µM,99% (active)
same,growth inhibition,[1]; at 33.0 µM,94% (active)
same,growth inhibition,[1]; at 100.0 µM,94% (active)
same,growth inhibition,[2]; at 1.2 µM,72% (active)
same,growth inhibition,[2]; at 3.7 µM,98% (active)
same,growth inhibition,[2]; at 11.0 µM,99% (active)
same,growth inhibition,[2]; at 33.0 µM,96% (active)
same,growth inhibition,[2]; at 100.0 µM,95% (active)
same,growth inhibition,[3]; at 1.2 µM,-1%
same,growth inhibition,[3]; at 3.7 µM,7%
same,growth inhibition,[3]; at 11.0 µM,71% (active)
same,growth inhibition,[3]; at 33.0 µM,90% (active)
same,growth inhibition,[3]; at 100.0 µM,91% (active)
same,growth inhibition,[4]; at 1.2 µM,-4%
same,growth inhibition,[4]; at 3.7 µM,63%
same,growth inhibition,[4]; at 11.0 µM,99% (active)
same,growth inhibition,[4]; at 33.0 µM,93% (active)
same,growth inhibition,[4]; at 100.0 µM,94% (active)
same,growth inhibition,[5]; at 1.2 µM,12%
same,growth inhibition,[5]; at 3.7 µM,95% (active)
same,growth inhibition,[5]; [17],17%
same,growth inhibition,[5]; at 11.0 µM,98% (active)
same,growth inhibition,[5]; at 33.0 µM,93% (active)
same,growth inhibition,[5]; [18],98% (active)
same,growth inhibition,[5]; at 50.0 µM,86.9% (active)
same,growth inhibition,[5]; at 100.0 µM,92% (active)
same,growth inhibition,[6]; at 1.2 µM,7%
same,growth inhibition,[6]; at 3.7 µM,80% (active)
same,growth inhibition,[6]; [17],34%
same,growth inhibition,[6]; at 11.0 µM,98% (active)
same,growth inhibition,[6]; at 33.0 µM,94% (active)
same,growth inhibition,[6]; [18],97% (active)
same,growth inhibition,[6]; at 50.0 µM,88.2% (active)
same,growth inhibition,[6]; at 100.0 µM,94% (active)
same,growth inhibition,[7]; at 1.2 µM,-4%
same,growth inhibition,[7]; at 3.7 µM,54%
same,growth inhibition,[7]; at 11.0 µM,99% (active)
same,growth inhibition,[7]; at 33.0 µM,93% (active)
same,growth inhibition,[7]; at 100.0 µM,93% (active)
same,growth inhibition,[8]; [17],-26%
same,growth inhibition,[8]; [18],97% (active)
same,growth inhibition,[8]; at 50.0 µM,89.6% (active)
same,growth inhibition,[9]; at 1.2 µM,-1%
same,growth inhibition,[9]; at 3.7 µM,98% (active)
same,growth inhibition,[9]; at 11.0 µM,96% (active)
same,growth inhibition,[9]; at 33.0 µM,90% (active)
same,growth inhibition,[9]; at 100.0 µM,88% (active)
same,growth inhibition,[10]; [17],47%
same,growth inhibition,[10]; [18],97% (active)
same,growth inhibition,[10]; at 50.0 µM,90.8% (active)
same,growth inhibition,[16]; at 1.2 µM,-11%
same,growth inhibition,[16]; at 3.7 µM,68%
same,growth inhibition,[16]; [17],67%
same,growth inhibition,[16]; at 11.0 µM,98% (active)
same,growth inhibition,[16]; at 33.0 µM,93% (active)
same,growth inhibition,[16]; [18],98% (active)
same,growth inhibition,[16]; at 50.0 µM,91.5% (active)
same,growth inhibition,[16]; at 100.0 µM,94% (active)
same,growth inhibition,[11]; at 1.2 µM,51%
same,growth inhibition,[11]; at 3.7 µM,98% (active)
same,growth inhibition,[11]; at 11.0 µM,99% (active)
same,growth inhibition,[11]; at 33.0 µM,96% (active)
same,growth inhibition,[11]; at 100.0 µM,94% (active)
same,growth inhibition,[13]; at 1.2 µM,94% (active)
same,growth inhibition,[13]; at 3.7 µM,99% (active)
same,growth inhibition,[13]; at 11.0 µM,99% (active)
same,growth inhibition,[13]; at 33.0 µM,95% (active)
same,growth inhibition,[13]; at 100.0 µM,95% (active)
same,growth inhibition,[14]; [17],83% (active)
same,growth inhibition,[14]; [18],98% (active)
same,growth inhibition,[14]; at 50.0 µM,91.9% (active)
same,growth inhibition,[15]; at 1.2 µM,12%
same,growth inhibition,[15]; at 3.7 µM,94% (active)
same,growth inhibition,[15]; at 11.0 µM,98% (active)
same,growth inhibition,[15]; at 33.0 µM,91% (active)
same,growth inhibition,[15]; at 100.0 µM,92% (active)
